This note sets out measurements from PubChem BioAssay AID1259240 (Keith Lab, Institute of Cancer Science, University of …, 2017).

Values without a mark were called inactive. The source made the active and inactive calls. No stated cut-off is given here; in the data, active means fold change mostly below about -2 (no sharp cut-off); inactive means mostly above about -1.8.

A short description of the experiment: modulation of TERT promoter-driven luciferase – cell-based, luciferase reporter, human, primary screen (AID 1259240). The following applies: A2780 TERT promoter luciferase reporter, 16 h; at 20 µM, fold versus average of vehicle-only wells. (In general: Reporter assays use an easily measured gene product as a stand-in for the process of interest.)
For the compound `Cc1nc2c(-c3ccc(F)cc3)c(C)nn2c(C)c1CCC(=O)NCc1ccc2c(c1)OCO2`, the fold change is 1.02.
With `CCc1nc(N)c(C#N)c(-c2ccco2)c1C`, the fold change was -2.16 (active).
Consider `O=C(CC(=O)Nc1ccccn1)Nc1ccc2nc3n(c(=O)c2c1)CCCCC3`, for which the fold change is -1.11.
For the compound `C=CCn1c(Oc2ccc(C(=O)OC)cc2)nc2c1c(=O)n(C)c(=O)n2C`, the fold change is -2.04 (active).
For `Cc1ccc(C(C)C)cc1OCC(O)Cn1cnc2ccccc21` (centres undefined), the fold change is -1.17.
With `CN(C)S(=O)(=O)c1cccc(-c2cn3cccnc3n2)c1`, the fold change is -2.07 (active).
Regarding `Cc1c(C(=O)N2CC(C)CC(C)C2)sc2ncn(CC(=O)N3CCC(C)CC3)c(=O)c12` (centres undefined), the fold change was -1.37.
With `CN(C)CCCN1C(=O)CSC1c1ccccc1` (centres undefined), the fold change was -1.42.
On the same count and under the same terms, to `Cc1ccc(Nc2nc3ccccc3n3cnnc23)cc1` belongs 1.11; to `CCOC(=O)N1CCC(Nc2c(N3CC(C)CC(C)C3)c(=O)c2=O)CC1` (centres undefined), 1.09; to `O=C(CCN1C(=O)c2ccccc2S1(=O)=O)Nc1cc(Cl)ccc1Cl`, 1.22.
On the same count and under the same terms, in the case of `CCCc1nnc2n1Nc1nc3ccccc3nc1S2` it was 1.62; in that of `CN1C(=O)/C(=C/c2cn(CC(N)=O)c3ccccc23)c2ccccc21`, 1.5.
As to `CCc1ccc(C2C3=C(CC(C)(C)CC3=O)NC3=C2C(=O)c2ccccc23)cc1` (centres undefined), the fold change was -2.26 (active).
The same measure, in the same setting: to `Cc1ccc(-c2cc(N)n(S(=O)(=O)c3cccc4nsnc34)n2)cc1` belongs -1.42.
The same measure, in the same setting: to `O=C(CSc1nc(-c2ccco2)cc(C(F)(F)F)n1)N1CCc2ccccc21` belongs -1.91; to `CCCN(CCC)c1c(NC2CCN(C(=O)OCC)CC2)c(=O)c1=O`, -1.25.
For the compound `Cn1c(=O)c(=O)n(C)c2cc(S(=O)(=O)N3CCC(C(N)=O)CC3)ccc21`, the fold change was -1.21.
Regarding `FC(F)(F)c1cccc(N2CCN(c3ccc4nncn4n3)CC2)c1`, the fold change is -1.15.
Take `O=C1c2ccccc2C(=O)N1CCC1=NCCc2ccccc21`: the fold change is -1.59.
Turning to `CN(CC(=O)NCc1ccco1)S(=O)(=O)c1ccc2c(c1)CCC(=O)N2`, the fold change is -1.35.
`CCOC(=O)C1=C(CS(=O)(=O)c2ccc(C)c(C)c2)NC(=O)NC1c1ccc(O)c(OC)c1` (centres undefined): the fold change was 1.22.
Regarding `Nc1nc(SCC(=O)NCCCN2CCOCC2)nc2sc3c(c12)CCC3`, the fold change was -1.53.
As to `COc1ccc2cc3c(N)nn(C(=O)CN4CCOCC4)c3nc2c1`, the fold change is -1.27.
The same measure, in the same setting: in the case of `COc1ccc(-c2n[nH]c3c2C(c2ccc(Cl)cc2)NC3=O)cc1` (centres undefined) it was -3 (active); in that of `CC(C)SC1=NSC2=NC(=O)/C(=C\c3ccco3)C(=N)N21`, 1.5.
Consider `COC(=O)CSc1nnc2c3c4c(sc3nc(C)n12)CCCC4`, for which the fold change was -1.45.
As for `O=C(NC1CCCCC1)C(=O)c1c(-c2ccccc2)cc2ccccn12`, the fold change was 1.24.
On the same count and under the same terms, to `O=C(CSc1nc(-c2ccc(F)cc2)cc(C(F)(F)F)n1)NCCCn1ccnc1` belongs -1.16.
As to `CC(C)OCCCNc1nc(-c2ccccc2)nc2ccccc12`, the fold change is -1.24.
On to `COc1cccc(C2C(C#N)=C(N)Oc3n[nH]c(-c4ccc(Br)cc4)c32)c1OC` (centres undefined), for which the fold change was -1.08.
`COc1cc2c(=O)c(S(=O)(=O)c3ccccc3)cn(Cc3ccccc3F)c2cc1OC`: the fold change was 1.06.
Take `O=S(=O)(Nc1cccc(C(F)(F)F)c1)c1cccc2cccnc12`: the fold change was -1.42.
On to `O=C(CSc1nc2[nH]ncc2c(=O)n1-c1ccccc1)Nc1nsc(-c2ccc(Cl)cc2)n1`, for which the fold change is 1.26.
In the case of `O=C(CC1(CC2=NS(=O)(=O)c3ccccc3N2)CCCC1)NCc1ccccc1`, the fold change was -1.27.
The same measure, in the same setting: to `COc1ccc(N2CN=c3s/c(=C4\C(=O)N(C)c5ccccc54)c(=O)n3C2)cc1` belongs -1.56.
Turning to `N=C1C(c2nc3ccccc3c(=O)[nH]2)=C(O)CN1c1ccc(Cl)c(Cl)c1`, the outcome was active.
On to `COc1cccc2cc(S(=O)(=O)c3ccccc3)c(=O)oc12`, for which the fold change was 1.83.
Regarding `O=c1[nH]c2ncccc2c(=O)n1CCc1c[nH]c2ccccc12`, the fold change is -1.06.
